Usually AC50 stands for the concentration at which the activity in the assay is half-maximal.

Our source for the outcome and AC50 values is PubChem BioAssay (EPA / NIEHS).

Active and inactive are the calls of the source. Rule for the calls: active = hit-call score of the fitted dose curve at least 0.9, where 1 is the maximum; inactive = score below 0.9.

Read-out in experiment [1]: C-C motif chemokine 2 (Homo sapiens) (UniProt P13500)
In words: BSK_KF3CT_MCP1: BioMAP Diversity Plus: KF3CT Assay for Monocyte Chemoattractant Protein 1 (MCP1/CCL2) Biomarker Activity (AID 2283073). The note with it: primary human keratinocytes with fibroblasts; actives raise or lower the signal. Summed up:
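KF3CT skin co-culture (keratinocytes/foreskin fibroblasts), 24 h post-dose; MCP-1 by ELISA; gain/loss of signal fit bidirectionally vs DMSO baseline.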

Read-out in experiment [2]: urokinase plasminogen activator (uPA), PLAU (gene 5328)
In words: BSK_KF3CT_uPA: BioMAP Diversity Plus: KF3CT Assay for urokinase plasminogen activator (uPA) Biomarker Activity (AID 2283075). The note with it: primary human keratinocytes with fibroblasts; actives raise or lower the signal. Summed up:
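Human keratinocyte plus foreskin fibroblast primary co-culture exposed to chemical for 24 h. uPA levels were quantified by ELISA, and activity was fitted bidirectionally against a DMSO negative-control baseline.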

Read-out in experiment [3]: CD40, CD40 (gene 958)
In words: BSK_LPS_CD40: BioMAP Diversity Plus: LPS Assay for CD40 Biomarker Activity (AID 2283076). To be noted: primary human HUVEC with PBMC; actives raise or lower the signal. Summed up: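 ELISA readout of CD40 in HUVEC/PBMC co-culture (BSK_LPS system), 24 h post-dosing; bidirectional curve fit, DMSO baseline; parallel SRB total-protein staining for cytotoxicity.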

Read-out in experiment [4]: E-selectin (Homo sapiens) (UniProt P16581)
In words: BSK_LPS_Eselectin: BioMAP Diversity Plus: LPS Assay for Eselectin Biomarker Activity (AID 2283077). To be noted: primary human HUVEC with PBMC; actives raise or lower the signal. Summed up: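 ELISA readout of E-selectin, 24 h post-dose, HUVEC + PBMC co-culture (LPS system). Gain or loss of signal vs DMSO baseline, bidirectional fit.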

Read-out in experiment [5]: Interleukin-8 (IL8), CXCL8 (gene 3576)
The experiment can be described thus: BSK_LPS_IL8: BioMAP Diversity Plus: LPS Assay for Interleukin-8 (IL8) Biomarker Activity (AID 2283078). To be noted: primary human HUVEC with PBMC; actives raise or lower the signal. Summed up:
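HUVEC + PBMC co-culture, LPS-activated; test chemicals dosed, IL-8 read by ELISA at 24 h. Bidirectional curve fit vs DMSO baseline (gain or loss of signal).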

Experiment [6] can be described thus: BSK_LPS_SRB: Viability Assessment in the BioMAP Diversity Plus: LPS Assay (AID 2283079).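 Note: total protein by sulforhodamine B absorbance as a cytotoxicity measure; measured one day after compound addition; fitted in both directions against DMSO so loss or gain of signal counts.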 The note with it: primary human HUVEC with PBMC. The method, boiled down:
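HUVEC + PBMC co-culture, LPS-stimulated; compound 24 h. 10% TCA fix, 0.1% SRB stain, A560. Bidirectional fit vs DMSO.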

Read-out in experiment [7]: Interleukin-1 alpha (IL1a), IL1A (gene 3552)
In words: BSK_LPS_IL1a: BioMAP Diversity Plus: LPS Assay for Interleukin-1 alpha (IL1a) Biomarker Activity (AID 2283080). The note with it: primary human HUVEC with PBMC; actives raise or lower the signal. The method, boiled down:
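HUVEC/PBMC co-culture, LPS system; 24 h after dosing; IL-1a by ELISA; gain or loss of signal fitted bidirectionally vs DMSO baseline.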

Read-out in experiment [8]: Monocyte Chemoattractant Protein-1 (MCP1), CCL2 (gene 6347)
In words: BSK_LPS_MCP1: BioMAP Diversity Plus: LPS Assay for Monocyte Chemoattractant Protein-1 (MCP1) Biomarker Activity (AID 2283081). To be noted: primary human HUVEC with PBMC; actives raise or lower the signal. The method, boiled down:
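ELISA read-out of MCP-1 after 24 h chemical dosing of a human umbilical vein endothelial cell/peripheral blood mononuclear cell co-culture stimulated with LPS. Gain or loss of signal fitted relative to DMSO controls.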

Experiment [9] in a line: BSK_LPS_PGE2: BioMAP Diversity Plus: LPS Assay for Prostaglandin E2 (PGE2) Biomarker Activity (AID 2283082).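 For AC50: secreted prostaglandin E2 measured by ELISA in LPS-stimulated co-culture.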 To be noted: primary human HUVEC with PBMC; actives raise or lower the signal. The method, boiled down:
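HUVEC plus human PBMC co-culture stimulated with LPS; secreted PGE2 quantified by ELISA 24 h after chemical dosing. Activity fitted bidirectionally against DMSO baseline; parallel SRB staining (0.1% SRB after 10% TCA fixation, 560 nm) flags overt cytotoxicity.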

Read-out in experiment [10]: Macrophage colony-stimulating factor (MCSF), CSF1 (gene 1435)
In words: BSK_LPS_MCSF: BioMAP Diversity Plus: LPS Assay for Macrophage colony-stimulating factor (MCSF) Biomarker Activity (AID 2283083). The note with it: primary human HUVEC with PBMC; actives raise or lower the signal. The method, boiled down:
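HUVEC + PBMC co-culture (human primary), 24 h post-dose; M-CSF by ELISA; gain/loss of signal fitted bidirectionally vs DMSO baseline.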

Read-out in experiment [11]: Tissue Factor, F3 (gene 2152)
In words: BSK_LPS_TissueFactor: BioMAP Diversity Plus: LPS Assay for Tissue Factor Biomarker Activity (AID 2283084). To be noted: primary human HUVEC with PBMC; actives raise or lower the signal. Summed up: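 HUVEC/PBMC co-culture, LPS-activated; CD142 ELISA read 24 h post-dose; bidirectional curve fit vs DMSO negative control.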

Read-out in experiment [12]: Tumor necrosis factor (Homo sapiens) (UniProt P01375)
The experiment can be described thus: BSK_LPS_TNFa: BioMAP Diversity Plus: LPS Assay for Tumour Necrosis Factor alpha (TNFa) Biomarker Activity (AID 2283085). The note with it: primary human HUVEC with PBMC; actives raise or lower the signal. The method, boiled down:
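Human umbilical vein endothelial cells co-cultured with PBMC and stimulated with LPS. TNFa was measured by ELISA 24 h after chemical dosing, fitted bidirectionally relative to DMSO.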

Read-out in experiment [13]: Vascular cell adhesion molecule 1 (VCAM1), VCAM1 (gene 7412)
The experiment can be described thus: BSK_LPS_VCAM1: BioMAP Diversity Plus: LPS Assay for Vascular cell adhesion molecule 1 (VCAM1) Biomarker Activity (AID 2283086). The note with it: primary human HUVEC with PBMC; actives raise or lower the signal. Summed up:
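Human umbilical vein endothelial cells co-cultured with PBMC and stimulated with LPS; VCAM-1 measured by ELISA 24 h after dosing. Bidirectional curve fitting against DMSO baseline; cytotoxicity tracked in parallel by SRB total-protein staining.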

Read-out in experiment [14]: CD38, CD38 (gene 952)
The experiment can be described thus: BSK_SAg_CD38: BioMAP Diversity Plus: SAg Assay for CD38 Biomarker Activity (AID 2283087). To be noted: primary human HUVEC with PBMC; actives raise or lower the signal. Summed up: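 Human HUVEC plus PBMC co-culture stimulated with superantigen; CD38 measured by ELISA 24 h after chemical dosing. Fluorescence read-out, bidirectional fit against DMSO; cytotoxicity tracked in parallel by SRB and Alamar Blue.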

Read-out in experiment [15]: CD40, CD40 (gene 958)
In words: BSK_SAg_CD40: BioMAP Diversity Plus: SAg Assay for CD40 Biomarker Activity (AID 2283088). To be noted: primary human HUVEC with PBMC; actives raise or lower the signal. Summed up:
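HUVEC/PBMC co-culture, 24 h post-dose; CD40 by ELISA, fluorescence intensity; bidirectional fit vs DMSO negative control.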

Read-out in experiment [16]: CD69, CD69 (gene 969)
In words: BSK_SAg_CD69: BioMAP Diversity Plus: SAg Assay for CD69 Biomarker Activity (AID 2283089).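 For AC50: cell surface CD69 protein quantified by ELISA with fluorescence detection.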 To be noted: primary human HUVEC with PBMC; actives raise or lower the signal. The method, boiled down: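 Values derive from bidirectional fitting relative to DMSO vehicle. Cells: umbilical vein endothelium plus peripheral blood mononuclear cells, treated 24 h before fluorescent ELISA for CD69.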

Read-out in experiment [17]: Monocyte Chemoattractant Protein-1 (MCP1), CCL2 (gene 6347)
The experiment can be described thus: BSK_SAg_MCP1: BioMAP Diversity Plus: SAg Assay for Monocyte Chemoattractant Protein-1 (MCP1) Biomarker Activity (AID 2283090). The note with it: primary human HUVEC with PBMC; actives raise or lower the signal. The method, boiled down: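 MCP-1 levels in the endothelial–PBMC SAg co-culture were quantified by ELISA at 24 h post-dosing; both increases and decreases versus DMSO scored. Cytotoxicity monitored by SRB total protein in parallel cultures.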

Read-out in experiment [18]: E-selectin (Homo sapiens) (UniProt P16581)
In words: BSK_SAg_Eselectin: BioMAP Diversity Plus: SAg Assay for Eselectin Biomarker Activity (AID 2283091). The note with it: primary human HUVEC with PBMC; actives raise or lower the signal. The method, boiled down:
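E-selectin ELISA readout at 24 h post-dosing in human umbilical vein endothelial cell/PBMC co-culture; gain or loss of signal fitted relative to DMSO baseline.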

Read-out in experiment [19]: Monokine induced gamma interferon (MIG), CXCL9 (gene 4283)
The experiment can be described thus: BSK_SAg_MIG: BioMAP Diversity Plus: SAg Assay for Monokine induced gamma interferon (MIG) Biomarker Activity (AID 2283092). To be noted: primary human HUVEC with PBMC; actives raise or lower the signal. Summed up:
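Values reflect bidirectional fitting of ELISA-measured MIG against DMSO vehicle, taken 24 h after dosing of a co-culture of human umbilical vein endothelial cells and peripheral blood mononuclear cells.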

Tumor necrosis factor (Homo sapiens), sequence (P01375 whole entry, looked up): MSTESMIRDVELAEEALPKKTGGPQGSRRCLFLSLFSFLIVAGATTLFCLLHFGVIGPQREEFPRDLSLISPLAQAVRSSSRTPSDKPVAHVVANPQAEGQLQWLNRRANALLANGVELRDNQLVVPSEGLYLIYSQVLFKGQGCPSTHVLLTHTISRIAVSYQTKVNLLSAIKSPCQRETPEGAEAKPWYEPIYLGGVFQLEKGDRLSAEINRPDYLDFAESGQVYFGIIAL
E-selectin (Homo sapiens), sequence (P16581 whole entry, looked up): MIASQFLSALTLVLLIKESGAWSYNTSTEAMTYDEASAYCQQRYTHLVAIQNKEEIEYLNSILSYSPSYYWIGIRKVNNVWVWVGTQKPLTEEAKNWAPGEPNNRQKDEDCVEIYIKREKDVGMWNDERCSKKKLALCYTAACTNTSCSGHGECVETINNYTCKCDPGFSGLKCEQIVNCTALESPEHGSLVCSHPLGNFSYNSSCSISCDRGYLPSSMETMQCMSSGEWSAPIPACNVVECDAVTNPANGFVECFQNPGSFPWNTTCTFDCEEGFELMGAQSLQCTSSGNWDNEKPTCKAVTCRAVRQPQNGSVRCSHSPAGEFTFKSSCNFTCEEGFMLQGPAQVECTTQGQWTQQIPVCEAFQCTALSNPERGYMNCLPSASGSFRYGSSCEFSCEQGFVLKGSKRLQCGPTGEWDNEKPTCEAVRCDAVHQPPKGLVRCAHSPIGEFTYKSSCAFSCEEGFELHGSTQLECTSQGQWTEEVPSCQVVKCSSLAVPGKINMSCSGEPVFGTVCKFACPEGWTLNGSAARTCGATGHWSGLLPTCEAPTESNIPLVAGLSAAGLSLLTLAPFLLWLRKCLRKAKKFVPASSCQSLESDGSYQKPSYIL

Consider `CCCCCCCCCC=O`, for which the outcome in [1], in [2], in experiment [3], in [4], in [5] and in [6] was inactive. The result in [7], in [8], in [9], in experiment [10], in [11] and in experiment [12] was inactive. In addition, the outcome in experiment [13], in experiment [15], in experiment [17] and in experiment [19] was inactive. The AC50 was 29.3 µM (active) in experiment [14], 29.9 µM (active) in experiment [16] and 33.6 µM (active) in experiment [18].
On to `c1ccc2sc(SN(C3CCCCC3)C3CCCCC3)nc2c1`, for which the outcome in [1], in [2], in experiment [3], in [4], in experiment [5] and in experiment [6] was inactive. Besides, the outcome in experiment [7], in experiment [8], in experiment [11], in experiment [13], in experiment [17] and in experiment [18] was inactive. Further, the outcome in experiment [19] was inactive. Also, the AC50 was 13.1 µM (active) in experiment [9]; 5.57 µM (active) in experiment [10]; 5.77 µM (active) in experiment [12]; 7.65 µM (active) in experiment [14]; 7.96 µM (active) in [15]; 5.79 µM (active) in experiment [16].
As to `Cc1ccc2n[nH]nc2c1`, the outcome in experiment [1], in [2], in experiment [3], in experiment [4], in [5] and in experiment [6] was inactive. Also, the result in [7], in experiment [8], in experiment [9], in [10], in experiment [11] and in experiment [12] was inactive. Also, the outcome in experiment [13], in experiment [14], in experiment [15], in experiment [16], in experiment [17] and in experiment [18] was inactive. Also, the outcome in [19] was inactive.
